Laboratory results reported in PMC7862700, “An all-to-all approach to the identification of sequence-specific readers for epigenetic DNA modifications on cytosine”.

How the values were obtained:
Experiment in all cases: DAPPL (digital affinity profiling via proximity ligation, sequencing); 10 mM Tris-HCl pH 7.5, 50 mM NaCl, 1 mM DTT, 4% glycerol, room temperature, 30 min; GST-TFs on glutathione beads, 16-mer random dsDNA library, 0.1% formaldehyde crosslink after washing; high values mean tight binding
[1] = biological target: T1, FEV (Homo sapiens, UniProt Q99581 1-238); details: protein: recombinant; tags: N-terminal GST; dsDNA, one strand shown
T1 sequence: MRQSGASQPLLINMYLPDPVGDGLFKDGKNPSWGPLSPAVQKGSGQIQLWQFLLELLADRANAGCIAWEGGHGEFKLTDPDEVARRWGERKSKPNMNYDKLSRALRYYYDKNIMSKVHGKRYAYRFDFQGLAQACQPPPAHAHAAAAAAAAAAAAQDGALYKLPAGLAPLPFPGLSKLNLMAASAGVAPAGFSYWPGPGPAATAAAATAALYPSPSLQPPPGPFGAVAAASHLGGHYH
How it was run: (§1)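 Pools of DNA-barcoded human transcription factors, expressed in yeast as GST fusions on glutathione beads and combined with a tag-only sample, were incubated with 200 nmole of a 16-mer random double-stranded DNA library. Incubation took 30 min at room temperature in Tris/NaCl/DTT/glycerol buffer and was followed by washing, 0.1% formaldehyde crosslinking, proximity ligation (BsaI/T4 ligase, 1 h, 37 °C), PCR amplification and sequencing on an Illumina NextSeq500. Binding signal is the ratio of a hexamer's read frequency for a factor to its frequency for the tag-only sample.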

[2] = biological target: ETV5 (Homo sapiens, UniProt P41161 1-510); details: protein: recombinant; tags: N-terminal GST; dsDNA, one strand shown
Sequence of ETV5 (P41161 whole entry): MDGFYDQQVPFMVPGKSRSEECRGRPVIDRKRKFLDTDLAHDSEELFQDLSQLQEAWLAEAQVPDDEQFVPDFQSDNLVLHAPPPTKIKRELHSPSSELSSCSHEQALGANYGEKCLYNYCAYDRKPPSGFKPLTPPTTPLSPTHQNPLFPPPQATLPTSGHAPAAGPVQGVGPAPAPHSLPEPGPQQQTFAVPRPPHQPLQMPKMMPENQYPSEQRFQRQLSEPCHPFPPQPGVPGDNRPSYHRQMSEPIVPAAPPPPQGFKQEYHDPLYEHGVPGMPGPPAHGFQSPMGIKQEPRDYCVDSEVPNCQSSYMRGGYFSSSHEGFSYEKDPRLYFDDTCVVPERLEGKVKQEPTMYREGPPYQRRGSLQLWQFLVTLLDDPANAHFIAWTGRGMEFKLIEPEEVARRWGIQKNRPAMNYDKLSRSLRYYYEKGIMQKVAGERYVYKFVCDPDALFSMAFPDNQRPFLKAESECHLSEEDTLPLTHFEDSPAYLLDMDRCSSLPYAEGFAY
How it was run: as §1

[3] = biological target: HSF1 (Homo sapiens, UniProt Q00613 1-529); details: protein: recombinant; tags: N-terminal GST; chain copies: 3; dsDNA, one strand shown
Sequence of HSF1 (Q00613 whole entry): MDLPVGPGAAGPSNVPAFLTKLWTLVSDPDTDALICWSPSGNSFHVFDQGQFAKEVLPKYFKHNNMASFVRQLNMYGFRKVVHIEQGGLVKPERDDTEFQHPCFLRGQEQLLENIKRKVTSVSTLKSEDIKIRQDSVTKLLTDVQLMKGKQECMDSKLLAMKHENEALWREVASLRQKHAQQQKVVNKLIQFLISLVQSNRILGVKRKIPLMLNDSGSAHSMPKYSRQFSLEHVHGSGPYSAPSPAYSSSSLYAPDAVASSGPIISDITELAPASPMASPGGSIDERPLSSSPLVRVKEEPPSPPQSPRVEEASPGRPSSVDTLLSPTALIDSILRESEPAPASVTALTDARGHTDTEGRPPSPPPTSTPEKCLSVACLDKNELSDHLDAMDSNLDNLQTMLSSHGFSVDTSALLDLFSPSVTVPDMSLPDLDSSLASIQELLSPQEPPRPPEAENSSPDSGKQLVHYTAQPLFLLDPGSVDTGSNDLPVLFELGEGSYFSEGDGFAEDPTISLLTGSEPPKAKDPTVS
How it was run: as §1

[4] = biological target: T2, SPIC (Homo sapiens, UniProt Q8N5J4 1-248); details: protein: recombinant; tags: N-terminal GST; dsDNA, one strand shown
T2 sequence: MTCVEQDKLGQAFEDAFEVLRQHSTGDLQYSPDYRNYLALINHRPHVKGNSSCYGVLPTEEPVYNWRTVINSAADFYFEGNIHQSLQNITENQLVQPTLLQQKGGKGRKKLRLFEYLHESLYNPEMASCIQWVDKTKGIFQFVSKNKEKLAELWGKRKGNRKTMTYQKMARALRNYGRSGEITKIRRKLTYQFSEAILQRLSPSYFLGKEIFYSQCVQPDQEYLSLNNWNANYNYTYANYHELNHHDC
How it was run: as §1

[5] = biological target: ELF4 (Homo sapiens, UniProt Q99607 1-663); details: protein: recombinant; tags: N-terminal GST; dsDNA, one strand shown
Sequence of ELF4 (Q99607 whole entry): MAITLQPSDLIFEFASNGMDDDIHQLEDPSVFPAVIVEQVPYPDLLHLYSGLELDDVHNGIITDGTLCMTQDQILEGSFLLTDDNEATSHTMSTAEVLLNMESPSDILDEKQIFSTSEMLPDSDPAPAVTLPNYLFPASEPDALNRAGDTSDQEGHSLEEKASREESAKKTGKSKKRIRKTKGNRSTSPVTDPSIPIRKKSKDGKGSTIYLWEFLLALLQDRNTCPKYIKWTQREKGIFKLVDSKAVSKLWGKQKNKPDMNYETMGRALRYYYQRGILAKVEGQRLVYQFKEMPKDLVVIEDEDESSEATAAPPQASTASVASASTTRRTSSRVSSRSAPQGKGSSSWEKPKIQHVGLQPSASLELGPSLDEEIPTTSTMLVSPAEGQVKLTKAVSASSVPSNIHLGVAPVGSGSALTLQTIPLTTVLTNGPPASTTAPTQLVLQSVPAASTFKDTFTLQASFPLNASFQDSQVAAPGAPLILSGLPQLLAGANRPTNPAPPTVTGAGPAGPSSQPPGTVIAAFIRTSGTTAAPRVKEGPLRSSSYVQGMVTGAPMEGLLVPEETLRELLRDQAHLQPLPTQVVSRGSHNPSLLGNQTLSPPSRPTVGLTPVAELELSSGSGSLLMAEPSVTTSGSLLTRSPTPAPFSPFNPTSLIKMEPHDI
How it was run: as §1

[6] = biological target: T3, ELK4 (Homo sapiens, UniProt P28324-2 1-405); details: protein: recombinant; tags: N-terminal GST; dsDNA, one strand shown
T3 sequence: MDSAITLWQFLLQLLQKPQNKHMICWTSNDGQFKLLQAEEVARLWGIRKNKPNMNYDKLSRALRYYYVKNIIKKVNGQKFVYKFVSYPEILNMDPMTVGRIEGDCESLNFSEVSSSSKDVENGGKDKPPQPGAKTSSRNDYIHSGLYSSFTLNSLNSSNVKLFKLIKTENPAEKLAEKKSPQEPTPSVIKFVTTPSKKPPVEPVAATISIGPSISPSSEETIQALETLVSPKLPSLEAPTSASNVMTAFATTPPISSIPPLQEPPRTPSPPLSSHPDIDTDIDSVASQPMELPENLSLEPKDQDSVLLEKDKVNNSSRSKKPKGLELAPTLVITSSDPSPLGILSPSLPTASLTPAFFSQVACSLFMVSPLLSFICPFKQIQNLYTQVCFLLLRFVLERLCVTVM
How it was run: as §1

[7] = biological target: T4, ETV2 (Homo sapiens, UniProt O00321 1-342); details: protein: recombinant; tags: N-terminal GST; dsDNA, one strand shown
T4 sequence: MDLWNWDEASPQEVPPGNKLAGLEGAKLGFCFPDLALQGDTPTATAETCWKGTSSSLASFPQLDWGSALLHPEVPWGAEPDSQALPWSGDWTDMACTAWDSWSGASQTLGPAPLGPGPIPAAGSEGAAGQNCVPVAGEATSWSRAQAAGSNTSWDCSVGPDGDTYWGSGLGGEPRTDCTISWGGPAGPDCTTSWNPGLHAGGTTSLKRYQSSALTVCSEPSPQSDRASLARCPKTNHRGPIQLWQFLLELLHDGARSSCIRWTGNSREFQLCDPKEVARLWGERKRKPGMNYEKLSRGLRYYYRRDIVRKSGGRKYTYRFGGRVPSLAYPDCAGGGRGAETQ
How it was run: as §1

[8] = biological target: T5, ELF3 (Homo sapiens, UniProt P78545 1-371); details: protein: recombinant; tags: N-terminal GST; dsDNA, one strand shown
T5 sequence: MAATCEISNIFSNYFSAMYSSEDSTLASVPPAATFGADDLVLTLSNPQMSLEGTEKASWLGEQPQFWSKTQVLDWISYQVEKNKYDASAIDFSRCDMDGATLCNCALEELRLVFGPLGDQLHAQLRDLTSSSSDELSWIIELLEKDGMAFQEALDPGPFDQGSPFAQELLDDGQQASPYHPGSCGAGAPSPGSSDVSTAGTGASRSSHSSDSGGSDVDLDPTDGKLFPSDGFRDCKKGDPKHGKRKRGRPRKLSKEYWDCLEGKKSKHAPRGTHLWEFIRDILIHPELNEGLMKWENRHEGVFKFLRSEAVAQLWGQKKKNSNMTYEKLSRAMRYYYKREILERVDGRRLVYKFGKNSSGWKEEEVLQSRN
How it was run: as §1

[9] = biological target: CRX (Homo sapiens, UniProt O43186 1-299); details: protein: recombinant; tags: N-terminal GST; dsDNA, one strand shown
Sequence of CRX (O43186 whole entry): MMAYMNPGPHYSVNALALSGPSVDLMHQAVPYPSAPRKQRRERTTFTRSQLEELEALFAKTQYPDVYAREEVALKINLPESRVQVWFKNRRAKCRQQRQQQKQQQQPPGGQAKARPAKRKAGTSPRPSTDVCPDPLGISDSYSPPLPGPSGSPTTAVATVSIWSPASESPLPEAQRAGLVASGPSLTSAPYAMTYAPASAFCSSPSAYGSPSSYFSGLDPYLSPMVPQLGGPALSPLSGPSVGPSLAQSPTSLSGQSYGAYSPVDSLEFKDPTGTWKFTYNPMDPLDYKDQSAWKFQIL
How it was run: as §1

[10] = biological target: ETV1 (Homo sapiens, UniProt P50549 1-477); details: protein: recombinant; tags: N-terminal GST; dsDNA, one strand shown
Sequence of ETV1 (P50549 whole entry): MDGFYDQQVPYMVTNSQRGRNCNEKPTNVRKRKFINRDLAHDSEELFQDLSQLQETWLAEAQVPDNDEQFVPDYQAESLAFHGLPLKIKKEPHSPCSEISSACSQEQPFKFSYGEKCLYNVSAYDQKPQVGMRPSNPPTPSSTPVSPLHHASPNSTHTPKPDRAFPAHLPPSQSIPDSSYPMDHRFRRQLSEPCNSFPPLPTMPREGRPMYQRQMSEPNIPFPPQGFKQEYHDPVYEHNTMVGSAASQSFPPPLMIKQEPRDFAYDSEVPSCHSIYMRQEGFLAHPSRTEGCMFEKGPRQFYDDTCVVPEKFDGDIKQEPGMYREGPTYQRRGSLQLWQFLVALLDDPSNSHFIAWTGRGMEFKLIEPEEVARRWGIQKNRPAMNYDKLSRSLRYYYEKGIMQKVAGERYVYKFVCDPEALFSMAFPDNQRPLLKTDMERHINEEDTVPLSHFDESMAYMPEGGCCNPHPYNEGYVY
How it was run: as §1

[11] = biological target: T6, ERF (Homo sapiens, UniProt P50548 1-548); details: protein: recombinant; tags: N-terminal GST; dsDNA, one strand shown
T6 sequence: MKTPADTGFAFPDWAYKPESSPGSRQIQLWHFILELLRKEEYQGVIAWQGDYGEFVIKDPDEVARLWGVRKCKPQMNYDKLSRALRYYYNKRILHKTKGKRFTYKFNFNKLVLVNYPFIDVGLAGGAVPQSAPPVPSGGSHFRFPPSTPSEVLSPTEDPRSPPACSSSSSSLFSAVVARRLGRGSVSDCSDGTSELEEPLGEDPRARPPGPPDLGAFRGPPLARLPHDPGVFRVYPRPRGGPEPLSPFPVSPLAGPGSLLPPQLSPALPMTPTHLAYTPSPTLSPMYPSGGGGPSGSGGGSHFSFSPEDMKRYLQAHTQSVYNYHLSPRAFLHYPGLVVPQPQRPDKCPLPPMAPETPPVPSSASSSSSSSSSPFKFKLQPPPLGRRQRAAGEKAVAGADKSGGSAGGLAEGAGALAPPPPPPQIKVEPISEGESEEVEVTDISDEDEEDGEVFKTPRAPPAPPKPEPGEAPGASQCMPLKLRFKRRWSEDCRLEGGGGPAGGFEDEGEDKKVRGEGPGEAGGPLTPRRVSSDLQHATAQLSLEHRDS
How it was run: as §1

[12] = biological target: T7, ETV3L (Homo sapiens, UniProt Q6ZN32 1-361); details: protein: recombinant; tags: N-terminal GST; dsDNA, one strand shown
T7 sequence: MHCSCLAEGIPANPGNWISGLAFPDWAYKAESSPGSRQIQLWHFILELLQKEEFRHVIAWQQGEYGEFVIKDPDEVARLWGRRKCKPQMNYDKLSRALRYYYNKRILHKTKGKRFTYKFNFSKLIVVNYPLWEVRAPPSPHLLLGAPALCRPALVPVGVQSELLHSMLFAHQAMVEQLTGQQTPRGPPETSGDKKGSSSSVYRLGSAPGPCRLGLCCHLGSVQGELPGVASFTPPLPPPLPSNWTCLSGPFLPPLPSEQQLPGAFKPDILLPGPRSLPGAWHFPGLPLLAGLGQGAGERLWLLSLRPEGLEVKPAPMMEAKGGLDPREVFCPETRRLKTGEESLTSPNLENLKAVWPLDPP
How it was run: as §1

[13] = biological target: T8, ETS2 (Homo sapiens, UniProt P15036 1-469); details: protein: recombinant; tags: N-terminal GST; dsDNA, one strand shown
T8 sequence: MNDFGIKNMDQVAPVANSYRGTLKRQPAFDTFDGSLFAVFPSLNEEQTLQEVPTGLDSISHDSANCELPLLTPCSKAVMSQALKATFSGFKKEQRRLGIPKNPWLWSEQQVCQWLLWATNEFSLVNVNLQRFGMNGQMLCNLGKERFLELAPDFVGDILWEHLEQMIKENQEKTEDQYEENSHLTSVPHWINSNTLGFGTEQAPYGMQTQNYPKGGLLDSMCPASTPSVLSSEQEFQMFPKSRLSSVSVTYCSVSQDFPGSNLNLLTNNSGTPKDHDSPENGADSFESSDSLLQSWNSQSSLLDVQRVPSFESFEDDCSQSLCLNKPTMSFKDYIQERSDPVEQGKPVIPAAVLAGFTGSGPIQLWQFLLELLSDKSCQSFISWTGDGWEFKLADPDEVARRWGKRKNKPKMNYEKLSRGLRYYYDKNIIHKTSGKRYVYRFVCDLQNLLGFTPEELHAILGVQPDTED
How it was run: as §1

[14] = biological target: T9, SPDEF (Homo sapiens, UniProt O95238 1-335); details: protein: recombinant; tags: N-terminal GST; dsDNA, one strand shown
T9 sequence: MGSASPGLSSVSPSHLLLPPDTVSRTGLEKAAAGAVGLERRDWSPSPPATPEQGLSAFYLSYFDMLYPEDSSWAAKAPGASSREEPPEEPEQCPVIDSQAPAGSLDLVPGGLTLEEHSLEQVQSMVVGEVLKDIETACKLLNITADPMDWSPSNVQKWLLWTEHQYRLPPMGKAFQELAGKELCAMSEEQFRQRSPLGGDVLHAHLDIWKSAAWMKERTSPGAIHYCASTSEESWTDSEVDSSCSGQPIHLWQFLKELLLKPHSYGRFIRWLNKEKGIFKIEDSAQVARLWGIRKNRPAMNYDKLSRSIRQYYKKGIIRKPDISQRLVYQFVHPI
How it was run: as §1

[15] = biological target: T10, ETV7 (Homo sapiens, UniProt Q9Y603 1-341); details: protein: recombinant; tags: N-terminal GST; dsDNA, one strand shown
T10 sequence: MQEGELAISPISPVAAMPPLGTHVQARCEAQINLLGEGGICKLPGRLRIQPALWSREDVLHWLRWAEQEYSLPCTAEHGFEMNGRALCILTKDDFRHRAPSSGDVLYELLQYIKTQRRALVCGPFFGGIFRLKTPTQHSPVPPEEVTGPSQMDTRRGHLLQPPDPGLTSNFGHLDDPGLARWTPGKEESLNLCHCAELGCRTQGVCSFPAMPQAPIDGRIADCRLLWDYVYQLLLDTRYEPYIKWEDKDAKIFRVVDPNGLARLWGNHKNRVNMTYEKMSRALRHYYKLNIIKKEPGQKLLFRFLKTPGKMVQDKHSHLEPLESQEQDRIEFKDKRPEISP
How it was run: as §1

[16] = biological target: T11, ELF5 (Homo sapiens, UniProt Q9UKW6-2 1-255); details: protein: recombinant; tags: N-terminal GST; dsDNA, one strand shown
T11 sequence: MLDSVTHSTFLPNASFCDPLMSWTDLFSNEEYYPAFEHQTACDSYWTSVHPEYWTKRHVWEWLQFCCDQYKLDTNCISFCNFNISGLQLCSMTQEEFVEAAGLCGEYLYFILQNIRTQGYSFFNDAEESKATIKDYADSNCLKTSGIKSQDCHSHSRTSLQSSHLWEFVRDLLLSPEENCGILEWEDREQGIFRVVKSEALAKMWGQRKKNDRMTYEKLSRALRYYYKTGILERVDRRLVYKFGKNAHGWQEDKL
How it was run: as §1

[17] = biological target: T12, ETV3 (Homo sapiens, UniProt P41162-2 1-143); details: protein: recombinant; tags: N-terminal GST; dsDNA, one strand shown
T12 sequence: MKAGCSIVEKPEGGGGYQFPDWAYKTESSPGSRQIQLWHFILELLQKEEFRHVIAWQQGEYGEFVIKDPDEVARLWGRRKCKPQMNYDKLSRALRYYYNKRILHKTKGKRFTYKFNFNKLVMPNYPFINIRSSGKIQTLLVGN
How it was run: as §1

[18] = biological target: ETV6 (Homo sapiens, UniProt P41212 1-452); details: protein: recombinant; tags: N-terminal GST; dsDNA, one strand shown
Sequence of ETV6 (P41212 whole entry): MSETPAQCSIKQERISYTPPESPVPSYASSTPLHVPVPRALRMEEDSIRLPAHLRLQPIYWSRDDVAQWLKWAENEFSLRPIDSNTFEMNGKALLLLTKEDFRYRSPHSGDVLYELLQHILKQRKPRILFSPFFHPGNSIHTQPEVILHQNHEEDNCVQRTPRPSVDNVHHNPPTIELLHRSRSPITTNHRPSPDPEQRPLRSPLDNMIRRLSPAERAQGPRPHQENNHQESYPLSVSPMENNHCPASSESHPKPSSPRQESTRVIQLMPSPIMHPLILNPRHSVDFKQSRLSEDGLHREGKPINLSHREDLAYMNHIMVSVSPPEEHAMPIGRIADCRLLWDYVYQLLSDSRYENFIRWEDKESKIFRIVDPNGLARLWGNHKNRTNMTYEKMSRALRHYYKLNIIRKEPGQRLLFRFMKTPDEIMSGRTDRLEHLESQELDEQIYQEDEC
How it was run: as §1

Q: Which binding signal [1] does the source give for ATATAA here?
A: 1.15 fold enrichment (6-mer frequency, TF over GST control)

Q: And the binding signal [2]?
A: 1.15 fold enrichment (6-mer frequency, TF over GST control)

Q: And the binding signal [3]?
A: 1.34 fold enrichment (6-mer frequency, TF over GST control)

Q: And the binding signal [4]?
A: 1.1 fold enrichment (6-mer frequency, TF over GST control)

Q: And the binding signal [5]?
A: 1.18 fold enrichment (6-mer frequency, TF over GST control)

Q: And the binding signal [6]?
A: 1.29 fold enrichment (6-mer frequency, TF over GST control)

Q: And the binding signal [7]?
A: 1.24 fold enrichment (6-mer frequency, TF over GST control)

Q: And the binding signal [8]?
A: 1.28 fold enrichment (6-mer frequency, TF over GST control)

Q: What about the binding signal [9] of the same sequence?
A: 1.68 fold enrichment (6-mer frequency, TF over GST control)

Q: What about the binding signal [10] of the same sequence?
A: 1.16 fold enrichment (6-mer frequency, TF over GST control)

Q: What about the binding signal [11] of the same sequence?
A: 1.16 fold enrichment (6-mer frequency, TF over GST control)

Q: And the binding signal [12]?
A: 1.23 fold enrichment (6-mer frequency, TF over GST control)

Q: And the binding signal [13]?
A: 1.2 fold enrichment (6-mer frequency, TF over GST control)

Q: What about the binding signal [14] of the same sequence?
A: 1.19 fold enrichment (6-mer frequency, TF over GST control)

Q: And the binding signal [15]?
A: 1.16 fold enrichment (6-mer frequency, TF over GST control)

Q: And the binding signal [16]?
A: 1.16 fold enrichment (6-mer frequency, TF over GST control)

Q: What about the binding signal [17] of the same sequence?
A: 1.27 fold enrichment (6-mer frequency, TF over GST control)

Q: What about the binding signal [18] of the same sequence?
A: 1.25 fold enrichment (6-mer frequency, TF over GST control)
